Measured values from PubChem BioAssay AID2551 (National Center for Advancing Translational Sciences (NCATS), 2010).
Screen size: about 310,000 compounds; about 17,000 (5.5%) were called active. Roughly 11% stayed inconclusive and do not appear here. Calls come from the whole dose curve; as a rule, active = well fitted inhibition curve with a large enough effect; inconclusive = small, poorly fitted or top-dose-only effect, or effect the other way; inactive = no such curve, though single readings can be large or run the other way. The list comes from a sample in which actives are over-represented; it also holds similar structures and randomly drawn compounds.

biological target: Nuclear receptor ROR-gamma (Mus musculus) (UniProt P51450); test: qHTS for inhibitors of ROR gamma transcriptional activity; settings: Drosophila S2 Gal4-RORgamma UAS-luciferase reporter, 20 h; series mostly up to 53.6 µM; note: nearly all actives have a fitted effect of over 60% in size
Sequence (P51450 whole entry, looked up, the tested form may be a part): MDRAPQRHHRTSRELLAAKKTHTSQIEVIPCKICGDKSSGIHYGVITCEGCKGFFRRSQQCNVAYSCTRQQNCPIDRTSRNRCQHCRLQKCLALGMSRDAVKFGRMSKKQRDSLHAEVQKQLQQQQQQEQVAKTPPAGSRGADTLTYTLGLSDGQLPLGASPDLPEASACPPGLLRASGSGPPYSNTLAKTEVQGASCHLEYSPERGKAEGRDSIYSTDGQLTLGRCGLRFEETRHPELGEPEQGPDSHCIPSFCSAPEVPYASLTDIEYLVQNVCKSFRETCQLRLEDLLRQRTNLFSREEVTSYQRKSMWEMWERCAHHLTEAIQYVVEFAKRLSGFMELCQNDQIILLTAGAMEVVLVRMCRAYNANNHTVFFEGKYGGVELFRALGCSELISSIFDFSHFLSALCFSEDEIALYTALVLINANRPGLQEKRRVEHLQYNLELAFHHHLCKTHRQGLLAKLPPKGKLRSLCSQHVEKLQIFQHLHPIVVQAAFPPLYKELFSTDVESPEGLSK
From the text: NIH Molecular Libraries Probe Production Network [MLPCN] NIH Chemical Genomics Center [NCGC] MLPCN Grant: R03 DA026211-01 Assay Provider: Dan Littman, New York University Assay Overview: The retinoic acid-related orphan receptor (ROR) gamma is a transcription factor that has a central role in the differentiation of Th17 cells, a subset of T helper cells that secrete the inflammatory cytokines IL-17, IL-17F, and IL-22. Th17 cells have been implicated in graft versus host disease, autoimmune disease and asthma. ROR gamma is induced in naive T helper cells in the presence of TGF-beta combined with IL-6, IL-21, or IL-23, and thereafter directs the expression of the Th17 lineage cytokines. To study the mechanism of action of ROR gamma, an insect cell-based assay was screened. This Drosophila Schneider cell line was stably transfected with two vectors: a gene expressing a fusion of the Gal4 DNA binding domain and ROR gamma transactivation domain under the control of the metallothionine promoter and a Photinus luciferase reporter regulated by the Gal4 binding site enhancer, UAS. […] Small molecule inhibitors of ROR gamma activity are detected by a decrease in luciferase reporter activity.
Assay Protocol Summary: For screening, 600 cells in 4 uL/well were dispensed into white solid 1536-well plates (Grenier) using a solenoid-based dispenser. Following transfer of 23 nL compound or DMSO vehicle by a pin tool, the plates were incubated 1 hr at ambient temperature, and 1 uL/well copper sulfate (700 uM final concentration) was added. The plates were centrifuged 15 s at 1000 RPM and incubated 20 hr at ambient temperature. After addition of 1.5 uL Photinus luciferase detection reagent, the plates were incubated 10 min at ambient temperature and then read by an ViewLux (Perkin Elmer) to detect luminescence. Keywords: NIH Roadmap, MLPCN, MLI, MLSMR, qHTS, NCGC, qHTS, nuclear hormone receptor, retinoic acid-related orphan receptor, ROR gamma
% is set by controls: 0 for no effect and ±100 for the full control effect; potency is the fitted concentration of half-maximal effect.

Potency, active:
COc1ccc(-c2n[nH]c(C)c2-c2ccc(OC)c(OC)c2)c(O)c1 10 µM, Cc1cc(S(=O)(=O)NCc2ccccn2)c(Cl)cc1Cl 7.08 µM, C/C(=N/Nc1nc(-c2ccccc2)c(CC(=O)O)s1)c1ccccc1 11.2 µM, Cc1cc(C(=O)N/N=C/c2cc([N+](=O)[O-])cc(C)c2O)n[nH]1 10 µM, Cc1ccc(N(Cc2cc(=O)[nH]c3ccccc23)C(=O)CCl)cc1 15.8 µM, Cc1ccccc1NC(=S)NC(=O)Cc1ccc(Cl)cc1 7.94 µM, Cc1cc(C)cc(NC(=S)NCCc2c[nH]c3ccccc23)c1 7.08 µM, COc1ccc(C(=O)NC(=S)NNC(=O)CCc2ccccc2)cc1 4.47 µM, COc1ccc(-c2csc3nc(-c4ccccc4F)oc(=O)c23)cc1OC 11.2 µM, CCN(CC)CC(=O)Nc1sc2c(c1C(=O)c1ccccc1C)CCC2 7.08 µM, Cc1nnc(N/N=C/C2CC=CCC2)[nH]c1=O (stereo not drawn) 11.2 µM, O=C(COc1ccc(Cl)cc1Cl)N/N=C/c1ccccn1 12.6 µM, CCCn1c(C(O)c2cc(OC)ccc2OC)nc2ccccc21 (stereo not drawn) 17.8 µM

Potency, inactive:
CC(C)CC(=O)N1CCN(Cc2cccc(Cl)c2)CC1, O=C(N/N=C/c1ccc(OC(=O)c2ccccc2Cl)cc1)c1ccc(O)cc1, CCc1ccc(CN(C)C(=O)C2CCC(=O)N(Cc3cccc(OC)c3)C2)nc1 (stereo not drawn), S=C(NNC(=S)NC1CC2C=CC1C2)NC1CC2C=CC1C2 (stereo not drawn), COc1ccccc1/C=C/C(=O)NC1CC2CCC1C2 (stereo not drawn), CCOC(=O)COc1nc(C)cc(C(F)(F)F)c1C#N, O=C(O)c1ccc2c(c1)C(=O)N(c1ccc(/C=C/C(=O)c3ccccc3)cc1)C2=O, Cc1cc2ccccn2c1C(=O)c1cccc(F)c1, CCCCN1C(=O)C(C)=C(C)C1OCCc1ccc(OC)c(OC)c1 (stereo not drawn), COC(=O)CN1C(=O)[C@H]2[C@@H](/C=C/c3ccccc3)N3C(=O)CN(Cc4ccccc4)C(=O)[C@@]3(Cc3ccccc3)[C@H]2C1=O, COc1ccc2oc(=O)cc(-c3cc4ccccc4o3)c2c1, COc1ccc(OC)c(-c2csc(-c3cccs3)n2)c1, Cc1ccc(NC(=O)c2c(NC(=O)CCC(=O)O)sc3c2CCCCC3)cc1, CN(CCC1CCOCC1)C(=O)CC1C(=O)NCCN1Cc1cccc(F)c1 (stereo not drawn), Cc1ccc(S(=O)(=O)NCCC(=O)Nc2cccc(S(N)(=O)=O)c2)cc1C, O=C(COc1ccc([N+](=O)[O-])cc1)Nc1cccc(C(=O)Nc2ccccc2C(=O)O)c1, Fc1ccc(COc2ccc(-c3nnco3)cc2)cc1, NNC(=O)CSc1nnc(-c2ccccc2)n1-c1ccccc1, CCOC(=O)c1ccc(NC(=O)c2cc(=O)[nH]c3ccccc23)cc1, COc1cc(C(C(=O)NC2CCCC2)N(C(=O)c2ccco2)c2ccccc2C(C)=O)cc(OC)c1OC (stereo not drawn), O=C(NC1CCN(Cc2ccccc2)CC1)c1ccccc1F, COc1ccc(-c2cc(=O)c3c(O)cc(O[C@@H]4O[C@H](CO[C@@H]5O[C@@H](C)[C@H](O)[C@@H](O)[C@H]5O)[C@@H](O)[C@H](O)[C@H]4O)cc3o2)cc1O, CCOCCCN(C)C1CCN(C(=O)c2oc3ccccc3c2NC(=O)Cc2cccc([N+](=O)[O-])c2)CC1, Cc1c(C)c(C)c(S(=O)(=O)N2CCC3(CC2)OCCO3)c(C)c1C, c1ccc(-c2cc(-c3nnc4sc(-c5ccccn5)nn34)[nH]n2)cc1, O=C1NCC(=O)N(Cc2ccccc2)/C1=C/c1ccccc1, Cc1ccnc(NC(=O)c2ccoc2C)c1, CCCCCC(=O)Nc1ccc(C(=O)N/N=C/c2ccc([N+](=O)[O-])cc2)cc1, CCOc1ccccc1CNS(=O)(=O)c1cc(-c2cc(C)no2)ccc1C, CNC(=O)N1c2ccccc2C=Cc2ccccc21, Cc1ccc(NC(=O)Nc2ccccc2)c(Br)c1, Cc1ccc(C)c(NC(=S)NCC(c2cccnc2)N2CCOCC2)c1 (stereo not drawn), O=c1[nH]c(=S)[nH]c2[nH]c(=S)[nH]c12, COc1cc(C(=O)NCC2(c3ccccc3)CCCC2)ccc1OC(C)C, COc1ccc(C(=O)C[n+]2ccc(C)cc2)cc1, Cc1nc(-c2ccccc2)sc1-c1nnc(C2CC2)o1, CCOc1ccc(NC(=O)c2nc(SCC)ncc2Cl)cc1, Cc1cc(C2=NNC(=Nc3ccc(S(=O)(=O)N4CCOCC4)cc3)SC2)c(C)n1CC1CCCO1 (stereo not drawn), O=C(NCCc1c[nH]c2ccccc12)c1cccc(Br)c1, COc1ccc(NC(=O)C2CCC(CNC(=O)[C@@H]3Cc4ccccc4CN3)CC2)cc1 (stereo partly drawn), CN(Cc1ccc2nsnc2c1)Cc1nc(Cc2cccc(F)c2)no1, Cc1ccc(-n2c(SCC(=O)N3c4ccccc4Sc4ccccc43)nnc2-c2ccncc2)cc1, CCn1ccnc1CN(C)C(=O)c1cc(COc2ccc(-n3cncn3)cc2)on1, CCOC(=O)C1=C(C)NC(=O)NC1c1ccccc1 (stereo not drawn), CCCn1cc(S(=O)(=O)c2ccc(C)cc2)c(=O)c2cc(OCC)ccc21, COc1cccc(NC(=O)c2nn(-c3ccc(OC)cc3OC)c(=O)c3ccccc23)c1, COc1ccc(C(=O)NCC(=O)N/N=C/c2cccnc2)cc1, CN(C)c1ccc(CNC(=O)CN2C(=O)COc3ccc(S(=O)(=O)N4CCCC4)cc32)cc1, Cc1c(CC(=O)N2CCN(C(=O)C3COc4ccccc4O3)CC2)c(=O)oc2c(O)c(O)ccc12 (stereo not drawn), CCOC(=O)C1CCCN(S(=O)(=O)c2ccc3c(c2)C(C)(C)C(=O)N3C)C1 (stereo not drawn), CCc1nnc(NC(=O)c2ccc(S(=O)(=O)NC3CCCCC3)cc2)s1, O=C(Cn1nc(C(=O)O)c2ccccc2c1=O)Nc1ccc(F)cc1, CN(CCc1ccccn1)C1CCCN(S(=O)(=O)c2ccccc2Cl)C1 (stereo not drawn)

Activity change, negative = inhibition, inactive:
CCOC(=O)c1c(C(C#N)C#N)cc(C)nc1C -1.43% [at 10 µM], COc1ccc(/C=C/NC(=O)c2ccc(OC)cc2)cc1 -26.7% [at 10 µM]
